In PubChem BioAssay AID488922 (Johns Hopkins Ion Channel Center, 2010):
The campaign covered roughly 310,000 compounds. About 3,800 (1.2%) were called active.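 How the source made its calls: active means ratio B-score over 3 SD below the library mean, with starting fluorescence within 5 SD of its mean; inactive means the rest, inconclusive results apart.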 What follows is part of a selection rich in actives, with near analogues and random picks from the rest.

Molecular target: Potassium channel subfamily K member 9 (Homo sapiens) (UniProt Q9NPC2)
Assay: KCNK9 potassium channel inhibitors, primary screen, HEK293 cells, thallium flux (AID 488922);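 on B-score: negative B-score means less thallium flux so channel inhibition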
Conditions: HEK293 KCNK9, FluxOR thallium flux fluorescence, at 10 µM; active compounds read low

Chain of Potassium channel subfamily K member 9 (Homo sapiens) (Q9NPC2 whole entry, looked up): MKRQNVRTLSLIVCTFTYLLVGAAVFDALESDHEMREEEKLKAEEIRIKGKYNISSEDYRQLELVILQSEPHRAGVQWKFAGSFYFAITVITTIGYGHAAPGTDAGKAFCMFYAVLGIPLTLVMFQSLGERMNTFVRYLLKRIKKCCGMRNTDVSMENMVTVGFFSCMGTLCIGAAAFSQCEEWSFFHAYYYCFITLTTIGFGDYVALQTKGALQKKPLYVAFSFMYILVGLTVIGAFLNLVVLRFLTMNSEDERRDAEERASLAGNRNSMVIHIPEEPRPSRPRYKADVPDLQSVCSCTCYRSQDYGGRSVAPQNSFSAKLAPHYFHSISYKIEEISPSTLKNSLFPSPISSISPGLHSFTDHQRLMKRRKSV

| Compound | B-score |
| --- | --- |
| COc1ccc2c(c1)C(c1cccs1)=NNC(c1cccnc1)=N2 | -13 (active) |
| CC1CCCN(C(C(=O)Nc2ccc(C(C)C)cc2)c2ccc3c(c2)OCO3)C1 (centres undefined) | -7.66 (active) |
| COc1cnc(SCc2ccc(Cl)c(Cl)c2)nc1Cl | inactive |
| Cc1ccc(C(C[N+](=O)[O-])c2c(C)cc3ccccn23)cc1 (centres undefined) | inactive |
| CCOC(=O)N1CCC(NC(=O)CN2C(=O)COc3ccc(C(C)(C)C)cc32)CC1 | inactive |
| COc1cc(C(=O)Nc2oc(-c3ccccc3)c(-c3ccccc3)c2C#N)cc(OC)c1OC | -6.66 (active) |
| O=S(=O)(NCc1ccc(Cl)cc1Cl)c1cccs1 | inactive |
| O=C(CN1CCN(c2nc(-c3ccccc3)cs2)CC1)NCc1ccc2c(c1)OCO2 | inactive |
| O=C(NCCN1CCOCC1)c1ccc2c(c1)N(Cc1ccc(Cl)cc1)CCS2 | inactive |
| O=C(COc1ccc2ccccc2c1)N1CCN(C(=O)c2cccs2)CC1 | inactive |
| Cc1ccc2c(c1)N(CC(=O)N1CCC(O)CC1)C(=O)CO2 | inactive |
| CCOCCCNC(=O)Cc1cc(=O)[nH]c(=O)[nH]1 | inactive |
| CCC(=O)N1CCN(c2ccccc2NC(=O)COc2cccc(C)c2C)CC1 | inactive |
| COc1ccccc1CC(=O)NCCc1c[nH]c2ccccc12 | inactive |
| Cc1cccc(NC(=O)CSc2nnc(CCCCCNC(=O)OC(C)(C)C)o2)c1C | inactive |
| CCc1ccc(N(CC)c2ncnc3nc[nH]c23)cc1 | inactive |
| CN(C)Cc1ccccc1C1(O)c2ccccc2CSc2ccccc21 (centres undefined) | -6.84 (active) |
| O=C(/C=C/c1cccs1)c1cc(Cl)ccc1OC(=O)N1CCOCC1 | inactive |
| Cc1ccc(NS(=O)(=O)c2ccc(-c3coc(C)n3)cc2)c(C)c1 | inactive |
| O=C(O)CN1CCN(C(c2ccccc2)c2ccccc2)CC1 | inactive |
| CCCCn1ccnc1C(=O)c1cccc(S(=O)(=O)N2c3ccccc3CC2C)c1 (centres undefined) | -11.8 (active) |
| O=C(NC(=S)Nc1ccc(Cl)cc1Cl)C1CC1 | inactive |
| CCOC(=O)c1sc(=NC(=O)c2ccc(Br)cc2)n(C)c1C | inactive |
| CC[n+]1cc(C)ccc1/C=C/c1ccc(N(C)C)cc1 | -6.65 (active) |
| O=C(Nc1ccc2c(c1)OCCO2)c1ccoc1 | inactive |
| COc1cccc(-c2ccc(SCC(=O)N3CCN(c4ccccc4)CC3)nn2)c1 | inactive |

| Compound | B-score |
| --- | --- |
| COc1ccc(N2C(=O)c3ccccc3NC2c2ccc(OC)c(CN3CCOCC3)c2)cc1 (centres undefined) | inactive |
| c1ccc(CCn2nnnc2CN2CCN(C3CCCC3)CC2)cc1 | inactive |
| O=C(Nc1ccc2c(c1)OCO2)c1sc2cc(Cl)ccc2c1Cl | inactive |
| O=C(Nc1ccc(Cl)c(Cl)c1)N1CC=C(c2ccccc2)CC1 | -8.34 (active) |
| COc1ccc(C)cc1NC(=O)C(Sc1ccccc1)c1ccccc1 (centres undefined) | -8.19 (active) |
| CN(C)/C=C(\C#N)C(=O)c1cccnc1Oc1cccc(F)c1 | inactive |
| CCc1cccc(C)c1N(C(=O)Cn1c(CO)nc2ccccc21)C(C)COC (centres undefined) | -9.35 (active) |
| Cc1cc(C)c(S(=O)(=O)N(C)CC(=O)NCC2CCCO2)c(C)c1 (centres undefined) | inactive |
| COc1ccccc1-c1n[nH]c2c1[C@H](C)CC[C@H]2C(C)C | -6.66 (active) |
| NC(N)=Nc1nc(-c2ccccc2)c2cc(Cl)ccc2n1 | -6.86 (active) |
| COc1ccc(C2CC(c3cccs3)=Nc3ccccc3S2)cc1OC (centres undefined) | -8.55 (active) |
| Cc1cccc2cc(CN(Cc3ccc4c(c3)OCO4)Cc3nnnn3C3CCCC3)c(=O)[nH]c12 | inactive |
| O=C(Nc1ccc2c(c1)OCCO2)C(c1ccc(F)cc1)N1CCCCC1 (centres undefined) | inactive |
| CCC1(C)Cc2c(sc3nc(SC)[nH]c(=O)c23)CO1 (centres undefined) | inactive |
| CC1(C)C(C=C(Cl)Cl)C1C(=O)N(Cc1ccc(Cl)cc1)C1CCS(=O)(=O)C1 (centres undefined) | inactive |
| COc1cccc(NC(=S)N(CCc2c(C)[nH]c3ccccc23)Cc2ccco2)c1 | -9.04 (active) |
| O=C(NCc1ccccc1)c1onc(CSc2ccncc2)c1C(=O)NCc1ccccc1 | inactive |
| Brc1ccc(-c2noc(-c3ccccc3)n2)o1 | inactive |
| COc1ccc(/C=N/NC(=O)c2ccc3c(c2)OCCO3)c(OC)c1 | inactive |
| CCCn1nc(Oc2nc(NC(C)C)nc(N(C)C)n2)ccc1=O | inactive |
| CC1CCC2(CC1)NC(=O)N(CC(=O)c1cccn1C)C2=O (centres undefined) | inactive |
| C[C@H](NC(=O)c1nc[nH]c1C(=O)NCC(=O)OC(C)(C)C)C(=O)OCc1ccccc1 | inactive |
| CCCc1nc(SCC(=O)Nc2ccc(S(=O)(=O)N(C)C)cc2)c2ccccc2n1 | inactive |
| O=C(Nn1cnnc1)c1cc(Cl)ccc1Cl | inactive |
| O=C(Nc1ccccc1N1CCN(c2ccccc2)CC1)c1cccc(F)c1 | inactive |
| Cc1ccccc1NC(=O)Nc1ccccc1N1CCCCC1 | inactive |

| Compound | B-score |
| --- | --- |
| O=C(Nc1ccccc1[N+](=O)[O-])C1C(c2ccccc2)=C1c1ccccc1 | -8.24 (active) |
| COc1ccc(Nc2ncnc3ccc(Br)cc23)c(OC)c1 | inactive |
| CCn1c(COc2cccc(OC)c2)nnc1SCC(=O)N1CCOCC1 | inactive |
| Cc1cccc(C(=O)NCc2nnc(SC(C)C(=O)Nc3nnc(C)s3)n2C)c1 (centres undefined) | inactive |
| CCN(C(=O)COC(=O)c1cc(NS(=O)(=O)c2ccc(Cl)c([N+](=O)[O-])c2)ccc1O)C1CCCCC1 | inactive |
| N#C/C=C/N1CCN(Cc2ccc3c(c2)OCO3)CC1 | inactive |
| Cc1ccc2nc3c(cc(C(=O)NCCc4ccccc4)c(=N)n3CC3CCCO3)c(=O)n2c1 (centres undefined) | inactive |
| C=CCn1c(SCC(=O)c2c(N)n(C)c(=O)n(C)c2=O)nc2sc(CC)cc2c1=O | inactive |
| CC(c1ccccn1)N(CCN(C)C)C(=S)Nc1ccccc1F (centres undefined) | inactive |
| Cn1nc(-c2ccc(Cl)cc2)c2cc(C(=O)NCc3ccco3)sc21 | inactive |
| O=C(Cc1ccccc1)n1nc(-c2ccccc2)nc1NCc1ccco1 | -9.15 (active) |
| Cc1ccc(NS(=O)(=O)c2ccc(-c3ccc(=O)[nH]n3)o2)c(C)c1 | inactive |
| CCCCCC(O)c1cccc(OCc2ccc3ccccc3n2)c1 (centres undefined) | -16.3 (active) |
| C/C(=N\NC(=O)CCn1nc(C)cc1C)C(C)(C)C | inactive |
| COc1ccc(CN2CCC(c3nc4ccc(Cl)cc4[nH]3)CC2)cc1 | inactive |
| Cc1c(NS(=O)(=O)c2ccc(NC3CCCC3)c([N+](=O)[O-])c2)c(=O)n(-c2ccccc2)n1C | inactive |
| CCCCn1c(N)c(N(CC(C)C)C(=O)c2ccc(Br)o2)c(=O)[nH]c1=O | inactive |
| COC(=O)c1cc(NC(=O)CC2C(=O)NCCN2C(=O)c2ccc(F)cc2)cc(C(=O)OC)c1 (centres undefined) | inactive |
| CNS(=O)(=O)c1cccc(C(=O)NCC2CCCCC2)c1 | inactive |
| CCCCCCCCC(=O)NCCOc1ccccc1 | inactive |
| COc1cccc2cc(C(C)N(CCCN3CCOCC3)C(=O)Nc3ccc(Cl)cc3)oc12 (centres undefined) | -9.66 (active) |
| COc1ccc(NCCc2ccccn2)cc1 | inactive |
| COc1ccc(/C=N/OCc2ccccc2C#N)c(OC)c1 | inactive |
| O=C(NNc1ccccc1Cl)C(O)(c1cccc(C(F)(F)F)c1)c1cccc(C(F)(F)F)c1 | -8.19 (active) |
| O=C(/C=C/c1ccccc1)Oc1coc(CSc2ncccn2)cc1=O | inactive |
| O=C(O)CCS(=O)(=O)c1ccc(-c2ccccc2)cc1 | inactive |

| Compound | B-score |
| --- | --- |
| O=C(CSc1nnc(-c2cccnc2)n1Cc1ccco1)c1ccc(Cl)c(Cl)c1 | inactive |
| O=C(c1cccc(S(=O)(=O)N2CCCC2)c1)N(Cc1ccco1)C1CCS(=O)(=O)C1 (centres undefined) | inactive |
| CCOC(=O)Cc1cc(=O)[nH]c(/N=C(\N)Nc2ccc(OC)cc2)n1 | inactive |
| CCOn1c(SC(C)C)nc2ccccc2c1=O | inactive |
| Cc1ccnc(N2C(=O)c3ccccc3C2Nc2ccc3c(c2)OCCO3)c1 (centres undefined) | inactive |
| CCOc1ccc(N(C)Cc2cc(=O)oc3ccc(OC)cc23)cc1 | inactive |
| Cc1ccc(Cn2cc(C(=O)NN)c(=O)c3ccc(F)cc32)cc1 | inactive |
| Cc1ccc(NC(=O)c2cc([N+](=O)[O-])ccc2Cl)c(O)c1 | -10.2 (active) |
| CC(=O)N[C@@H](C)C(=O)N1CCC(n2nccc2NC(=O)CCCc2ccccc2)CC1 | inactive |
| O=C(NC1CCC(O)CC1)c1ccccc1OCc1ccc(F)cc1 (centres undefined) | inactive |
| CCN(/N=C/c1ccc(N(C)C)cc1)c1nc2ccccc2[nH]1 | inactive |
| CC(C)(C)NC(=O)Cn1c(SCC(=O)Nc2nccs2)nc2ccccc21 | inactive |
| COc1cc(OC)cc(-c2cc3nc(C4CCN(C(=O)OC(C)(C)C)CC4)cc(=O)n3[nH]2)c1 | inactive |
| COc1ccc(/C(N)=N/OC(=O)Cc2ccccc2)cc1 | inactive |
| CCCCn1c(N)c(N(CC(C)C)C(=O)c2cccc(S(=O)(=O)N3CCN(C(C)=O)CC3)c2)c(=O)[nH]c1=O | inactive |
| OCCCNc1nc(-c2ccccc2)c2cc(Cl)ccc2n1 | inactive |
| CCOC(=O)c1[nH]c(C)c(C(=O)OCC(=O)N2c3ccccc3CC2C)c1C (centres undefined) | inactive |
| O=C(Nc1cc(C(F)(F)F)ccc1Cl)C(=O)N1CCCCC1 | inactive |
| COc1cccc(CC2(CO)CCCN(Cc3ccc(OC(F)F)cc3)C2)c1 (centres undefined) | inactive |
| O=C(NCC1CCCO1)c1cc2c([nH]c3ccccc32)c(-c2ccc(F)cc2)n1 (centres undefined) | inactive |
| CC(OC(=O)c1ccccc1OCc1ccc(Cl)cc1)C(N)=O (centres undefined) | inactive |
| COc1ccc(C2Nc3ccccc3C(=O)N2Cc2ccccc2)cc1Cn1nnc2ccccc21 (centres undefined) | -8.45 (active) |
| CC1(C)C2CC[C@]3(C)C(CC=C4[C@@H]5C[C@@](C)(CO)CC[C@]5(C(=O)O)CC[C@]43C)[C@@]2(C)CC[C@@H]1O (some centres undefined) | inactive |
| O=C(Nc1ccc(S(=O)(=O)Nc2ccccn2)cc1)c1ccccc1 | inactive |
| CN1C(C(=O)NCc2ccco2)CC2Cn3c(nc4ccccc43)C21 (centres undefined) | inactive |
| O=C(N/N=C/c1ccccn1)c1cccc(NC(=O)c2ccc(Cl)cc2)c1 | -8.92 (active) |
